Values joined by “and” are separate entries in the source; they are usually repeats but may differ in a detail not shown here. Equal entries are not always repeated. Inconclusive results are not listed. Where a structure was tested more than once in an assay, its records may differ in their call. Active and inactive are the calls of the source. Calls come from the whole dose curve.
Test: qHTS assay to identify small molecule agonists of the hypoxia (HIF-1) signaling pathway - cell viability counter screen (AID 1224844); note: nearly all actives have a fitted effect of over 50% in size
Settings: HRE-bla ME-180 viability, CellTiter-Glo luminescence, 17 h; series mostly up to 76.8 µM; activity change, negative = cytotoxicity: at the top concentration
Description: National Center for Advancing Translational Sciences [NCATS]
NIH Chemical Genomics Center [NCGC]
U.S. Environmental Protection Agency [EPA]
National Institutes of Environmental Health Sciences [NIEHS]
National Toxicology Program [NTP]
U.S. Food and Drug Administration [FDA]
Hypoxia-inducible factor-1 (HIF-1) is the major hypoxia-regulated transcription factor that controls cellular responses to low oxygen concentration. HIF-1 is composed of two subunits: hypoxia responsive HIF-1-alpha and constitutively expressed HIF-1-beta, which is also known as aryl hydrocarbon receptor nuclear translocator. During hypoxic conditions, HIF-1-alpha heterodimerizes with HIF-1-beta and translocates into the nucleus where the HIF-1 complex binds to the hypoxia-response element (HRE) and activates expression of target genes such as VEGF (vascular endothelial growth factor). The HIF-1 pathway is essential to normal growth and development, and is involved in the pathophysiology of cancer, inflammation, and ischemia.
Using a beta-lactamase reporter-gene under control of the hypoxia response element, a cell-based assay [CellSensor(TM) HRE-bla ME-180 from Life Technologies, Carlsbad, CA] was used to measure hypoxia-induced signaling. Tox21 10K library compounds were measured for their ability to induce the reporter gene activity. The cytotoxicity of the Tox21 compound library against HRE-bla ME-180 cell line was tested in parallel by measuring cell viability using CellTiter-Glo assay (Promega, Madison, WI) in the same assay wells.
Tox21 Assay Protocol Summary:
HRE-bla ME-180 cells were dispensed at 2,000 cells per well in 6 uL of assay medium containing 0.5% dialyzed FBS into black wall/clear-bottom 1536-well plates using a Multidrop Combi (Thermo Scientific, Waltham, MA) dispenser. After the assay plates were incubated at 37C and 5% CO2 for 5 hrs, 23 nL of compounds dissolved in DMSO, positive controls or DMSO only was transferred to each well of the assay plate using a Pintool station (Kalypsys, San Diego, CA). The assay plates were incubated at 37C and 5% CO2 for 17 hrs. One uL of LiveBLAzerTM B/G FRET substrate (CCF4-AM) (Life Technologies) was added to each well using a Flying Reagent Dispenser (FRD, Aurora Discovery, San Diego, CA). After 2 hr incubation at room temperature, fluorescence intensity (405 nm excitation, 460 nm and 530 nm emissions) was measured using an Envision plate reader (PerkinElmer, Shelton, CT). For cytotoxicity, 4 ul/well of CellTiter-Glo reagent was added into the assay plates using an FRD. After 30 min incubation at room temperature, the luminescence intensity was measured using a ViewLux plate reader (PerkinElmer).
% is set by controls: 0 for no effect and ±100 for the full control effect; potency is the fitted concentration of half-maximal effect.

Row | Compound | activity change, negative = cytotoxicity | Potency
1 | C#CC(O)CCC (stereo not given) | 1.8% (inactive) | 
2 | Nc1ccc2cc3ccc(N)cc3nc2c1 |  | 24.5 µM (active) and inactive
3 | CC1(C)C(=O)N(Br)C(=O)N1Br | -14.1% (inactive) | 
4 | Cc1cn[nH]c1 | 2.37% [at 35.3 µM] (inactive) | 
5 | Clc1ccccc1CN1CCc2sccc2C1 | -5.3% [at 35.3 µM] (inactive) | 
6 | Cn1cccc1 | 5.28% (inactive) | 
7 | CC(C)CCOCCC(C)C | 2.27% (inactive) | 
8 | O=C(O)CC(=O)O | -1% (inactive) | 
9 | CCN(CC)CCOC(=O)C1(C2CCCCC2)CCCCC1 | -8.41% [at 35.3 µM] (inactive) | 
10 | CCCN(CCc1cccs1)[C@H]1CCc2c(O)cccc2C1 | 3.04% [at 35.3 µM] (inactive) | 
11 | CC(C)(c1cc(Br)c(O)c(Br)c1)c1cc(Br)c(O)c(Br)c1 |  | 54.8 µM (active) and 48.9 µM (active)
12 | CSc1ccc2c(c1)N(CCC1CCCCN1C)c1ccccc1S2 (stereo not given) |  | 21.8 µM (active) and 21.3 µM (active)
13 | COc1cccc(OC)c1O | 0.248% (inactive) | 
14 | Cc1c(C(=O)O)cccc1[N+](=O)[O-] | -6.48% (inactive) | 
15 | COc1cc(C=C2CCC/C(=C\c3ccc(O)c(OC)c3)C2=O)ccc1O |  | 15.1 µM (active)
16 | CN1[C@@H]2CC[C@H]1CC(OC(=O)C(CO)c1ccccc1)C2 (stereo not given in full) |  | inactive
17 | CC(C)(c1cc(Br)c(OCCO)c(Br)c1)c1cc(Br)c(OCCO)c(Br)c1 |  | 42.7 µM (active)
18 | CC1(C)C(=O)N(CO)C(=O)N1CO | 0.187% (inactive) | 
19 | CC(=O)Oc1ccc(C2(c3ccc(OC(C)=O)cc3)Oc3ccccc3NC2=O)cc1 | 15.6% [at 35.3 µM] (inactive) | 
20 | C/C=C/c1ccc(OC)c(OC)c1 | 7.63% (inactive) | 

Row | Compound | activity change, negative = cytotoxicity | Potency
21 | CCOC(=O)CC(C)O (stereo not given) | 2.28% (inactive) | 
22 | CC[N+](CC)(CC)Cc1ccccc1 | -1.78% (inactive) | 
23 | O=C(O)c1cccc(Cl)n1 | -4% (inactive) | 
24 | CN(C)CCCN1c2ccccc2Sc2ccc(C(F)(F)F)cc21 | -25.9% [at 35.3 µM] (inactive) | 
25 | Cc1ccc(N)cc1O | -0.634% (inactive) | 
26 | OCCCS | 0.509% (inactive) | 
27 | CO[Si](CCCNCCNCCN)(OC)OC | 4.97% (inactive) | 
28 | CN(Cc1cc(Br)cc(Br)c1N)C1CCCCC1 | 2.57% [at 35.3 µM] (inactive) | 
29 | CC(=O)O[C@@H]1C[C@@H]2CC[C@@]1(C)C2(C)C | 6.7% (inactive) | 
30 | CN1CN(C)CN(C)C1 | 7.79% (inactive) | 
31 | Clc1cc(Cl)c(-c2c(Cl)c(Cl)cc(Cl)c2Cl)cc1Cl | 18.2% [at 35.3 µM] (inactive) | 
32 | O=CC1CC1 | 4.85% (inactive) | 
33 | CN1CCN(C2Cc3ccccc3Sc3ccc(Cl)cc32)CC1 (stereo not given) |  | 23.9 µM (active)
34 | CCCCCCCCCCCCCC[n+]1ccccc1 |  | 49 µM (active)
35 | COc1ccc2sc(C(=O)Nc3nnn[nH]3)c(OC(C)C)c2c1 |  | 24.5 µM (active)
36 | OCCCCl | 0.751% (inactive) | 
37 | CCC(C)c1ccccc1 (stereo not given) | 0.0753% (inactive) | 
38 | CCN(CC)CCNc1ccc(CO)c2sc3ccccc3c(=O)c12 |  | 26.8 µM (active)
39 | CCCCOc1ccc(C(=O)CCN2CCCCC2)cc1 | -18.7% [at 35.3 µM] (inactive) | 
40 | CCCOc1sc(C(=O)N2CCC(c3cc(CN)ccc3F)CC2)c(C)c1Br |  | 28.3 µM (active)

From PubChem BioAssay (Tox21)
